Each structure is given as a SMILES string. The whole screen tested about 69,000 compounds, of which about 8,600 (12%) showed an effect of 50% or more. The sample holds strong results, similar compounds and a random draw of the others, so the mix is not that of the screen.

This assay deals with Plasmodium berghei. In words: Screen against P. berghei liver stage (PbLuc), transformed with Luciferase, at 10uM. Type of assay: functional, HepG2. The note with it: tested at 10 uM.
As for `N#Cc1ccc(F)c(CNc2ccc(F)cc2OCCO)c1`, the INHIBITION is given as 10.9%. For `Cc1ccc(N2Cc3cnn(C)c3C(COCC3CC3)C2)nn1` (stereo not drawn) the value was 24.6%; for `N#Cc1ccc(CNc2cccc(C(=O)N3CCOCC3)c2)cc1`, 24.2%.

For `O=C(NCCc1cccc(Cl)c1)C1CCOCC1`, the INHIBITION was found to be 27.7%. Then `CC(=O)N1CCCC1c1cc(N2CCN(C3CCCC3)CC2)cc(C)n1` (stereo not drawn), with 34.5%.

For `NC(=O)C1CN(C(=O)Nc2ccccc2-c2cccs2)CCO1` (stereo not drawn), the INHIBITION was 57.2%. For `CCN(CC)Cc1ccc(C(=O)N2CCCC2c2cnn(C)c2)o1` (stereo not drawn) the value was 57%.

In the case of `O=C(O)C1(Cc2ccccc2Cl)CCN(c2ncccc2F)CC1`, the INHIBITION was 43.5%.

Regarding `O=C1CC(N(C(=O)c2ccc(Cl)c(Cl)c2)C2CC2)C(=O)N1` (stereo not drawn), the INHIBITION is recorded as 31.8%. Then `O=C(NCC1Cn2nnc(-c3ccccc3)c2CO1)c1ccc[nH]1` (stereo not drawn), with -29%; and `CCS(=O)(=O)N1CCc2cc(C(=O)NC)c(N(C)C)nc2CC1`, with 19.8%; and `CC(C)c1ccc(NC(=O)Cn2cc(I)cn2)cc1`, with 82.2%. `CNc1cncc(C2CCN(S(C)(=O)=O)CC2)n1`: the INHIBITION is 12.8%. `c1cc(CNCc2cccc3c2OCCCO3)cc(Cn2cncn2)c1`: the INHIBITION is reported as 53.1%. Then `O=C(CN1CCCC1)N1CCCC(c2cc(=O)n3c(n2)CCCCC3)C1` (stereo not drawn), with 14.7%. Then `CCn1cc(NC(=O)C2CCN(Cc3nc(C(C)C)no3)CC2)cn1`, with 53.9%. Regarding `CCOCc1nnc(NCc2cccnc2)o1`, the INHIBITION is recorded as -0.897%. Then `O=C(O)c1ccccc1-n1cc(CN2CCOC(c3cc[nH]n3)C2)cn1` (stereo not drawn), with 20.7%. Then `COCCN1CCC2(C1)c1ccccc1S(=O)(=O)N2Cc1ccccc1` (stereo not drawn), with 15.3%; and `COc1cccc(-n2cc3[nH]c(=O)[nH]n3c2=O)c1`, with 3.68%.

With `Nc1nccc(N2C[C@@H](CN3CCCCC3)[C@@H](CO)C2)n1`, the INHIBITION is given as -2.39%.

As for `CCN(CC1CCOCC1)C(=O)C1CC(=O)N(Cc2cccnc2)C1` (stereo not drawn), the INHIBITION is on record as 53.2%.

In the case of `CCOCC1CN(C)Cc2cnn(CC3CCCC3)c21` (stereo not drawn), the INHIBITION is 36.8%. Then `Cc1ccc(-c2ncc(C(=O)NS(C)(=O)=O)s2)c(C)c1`, with -2.53%. Then `CCc1nnsc1-c1nc(C(C)C)nn1-c1ccc2c(c1)OCO2`, with 12.4%; and `CNCC(=O)N1CCCC1c1n[nH]cc1-c1ccccc1F` (stereo not drawn), with -16%; and `CN1CCN(C[C@@H]2OC[C@H]3CN(Cc4ccsc4)CC[C@H]32)CC1`, with -13.3%. For `COCCN1C[C@@H]2[C@@H](OC)CCN(C(=O)c3cccc(OC)c3)[C@@H]2C1` the value was 11.6%; for `O=C(c1ccccc1)N1CCCC2(CCN2Cc2cccc(F)c2)C1` (stereo not drawn), 61.1%. Consider `CC(C)CN1CCn2c(COCc3cccnc3)nnc2C1`, for which the INHIBITION is listed as -29.3%. For `Cn1c(=O)[nH]c(=O)n2c(CC(=O)Nc3ccc(Cl)c(Cl)c3)cnc12` the value was 20.1%; for `CNc1nc(C2CCCN2C(C)=O)nc2c1CN(C1CCCC1)CC2` (stereo not drawn), 67.9%; for `N#Cc1ccc(C(=O)N2CCc3c(COCC4CC4)cncc3C2)cc1`, 43%. For `Cc1nc(CN2C(=O)C[C@@H]3[C@@H]2CCN3S(=O)(=O)C2CC2)cs1` the value was -64.1%; for `CCc1nnc(CN2CCC(N3CCN(CC)C3=O)CC2)o1`, -27.8%. Regarding `CCCn1nc2c(cc1=O)CN(Cc1cc(C)on1)CC2`, the INHIBITION worked out at 40.1%. For `CN1CCc2nc(C3CCCN(C(=O)CC4CCCCC4)C3)ncc2C1` (stereo not drawn) the value was 27.8%; for `CCOC(=O)NC1CCCN(Cc2ccc(-n3cncn3)c(C)c2)C1` (stereo not drawn), -1.35%; for `O=C(NC1CC1)c1cc(NC(=O)N2CCCC(O)C2)ccc1Cl` (stereo not drawn), 28.5%.

Turning to `CC(C(=O)N1CCCCC1)N1CCN(c2ncc(Cl)cn2)CC1` (stereo not drawn), the INHIBITION was -15%. Then `CC(=O)N1C[C@H](NC(=O)c2csc(C(C)C)c2)[C@@H](C(C)C)C1`, with 51.1%; and `CCCC(=O)N(C)c1cc(C#N)c2ccccc2n1`, with -31.7%; and `Cn1ccnc1C(O)c1ccccc1N1CCN(Cc2ccsc2)CC1` (stereo not drawn), with 53.75%. Then `CC(C)c1nc2c(n1C)CCN(Cc1nc(-c3ccsc3)no1)C2`, with 47.6%; and `COc1c(C2CCCN2Cc2noc(C)n2)c(C)nn1C` (stereo not drawn), with -40.2%. For `O=C(Cc1cc(-c2ccc3c(c2)OCCO3)on1)NCc1ccccn1` the value was 70%; for `OCC1(NCc2cnc(-c3cccs3)s2)CCOCC1`, 0.0944%.

As for `O=C(CCc1ccccn1)NC1CCN(c2cccc(Cl)c2)C1` (stereo not drawn), the INHIBITION is on record as 46.4%.

With `O=C(CCCc1ccccn1)Nc1cccc(N2CCCNC2=O)c1`, the INHIBITION is given as 11.2%. In the case of `CCCSCC(=O)NCc1cccc(CN(C)CC)c1`, the INHIBITION is given as 39.8%. For `Cc1ccc(N2CCCC(N(C)Cc3nc(C)c(C)o3)C2)nn1` (stereo not drawn) the value was 40.9%; for `Cc1csc(NC(=O)Cn2nc(C)ccc2=O)n1`, 37.8%. For the compound `CSCC(=O)N1CCN(CC(O)C(C)(C)C)CC1` (stereo not drawn), the INHIBITION turned out to be 60.9%. Then `Cc1nn(CCC(=O)NC2CCS(=O)(=O)C2)c(C)c1Br` (stereo not drawn), with -8%; and `CCN1CC(C(=O)NCCn2cccc2)CC1=O` (stereo not drawn), with 43.9%.

As for `CCCc1nc(NCc2c(C)nn(CCC)c2C)c2cnn(C)c2n1`, the INHIBITION is recorded as 66.6%. Turning to `CC(Cn1ccnc1)NCc1cc(Br)c2c(c1)OCO2` (stereo not drawn), the INHIBITION was -7.72%. For `c1cncc(CN2CCC(c3csc4nccn34)CC2)c1`, the INHIBITION is 3.295%. Then `Cn1nnc2cc(C(=O)NS(=O)(=O)c3ccc(F)cc3)ccc21`, with 17.1%; and `CCn1cc2c(n1)CN(C(=O)c1ccncc1)CC2COCC1CC1` (stereo not drawn), with -30.1%; and `CSCCC(O)C(=O)N(C)Cc1cnn(-c2ccc(F)cc2)c1` (stereo not drawn), with 24.2%.

As to `O=C(NC1CCCC1)c1cc(C2CCCNC2)n[nH]1` (stereo not drawn), the INHIBITION worked out at 9.98%. On to `CCS(=O)(=O)N1CCN(Cc2ccncc2)c2nc(C)ccc2C1`, for which the INHIBITION was 48.6%. Then `Cc1nc[nH]c1CN1CCC(C2CCN(CCc3ccccc3)C2)CC1` (stereo not drawn), with 44.3%. For `c1ccc(-n2cc(CN3CCCC3Cn3cccn3)nn2)cc1` (stereo not drawn) the value was -18%. On to `CN(Cc1ccsc1)C(=O)c1nc(N2CCCCC2)ncc1Cl`, for which the INHIBITION is 26.7%. Then `O=c1cc(Cn2ccnc2)nc2n1CCCN(Cc1ccc(F)cc1)C2`, with -3.52%; and `CC(C)Oc1ncccc1CNC(=O)N1CCC(n2cccc2)CC1`, with -69%.

Values taken from ChEMBL document CHEMBL4513216, “Probing the Open Global Health Chemical Diversity Library for Multistage-Active Starting Points for Next-Generation Antimalarials” (ACS Infect Dis, 2020).
